# Tests used:
# [1] = biological target: RAC-alpha serine/threonine-protein kinase (Homo sapiens) (UniProt P31749); details: at 0.1 µM
# [2] = biological target: RAC-alpha serine/threonine-protein kinase (Homo sapiens) (UniProt P31749); details: at 1 µM
# [3] = biological target: RAC-beta serine/threonine-protein kinase (Homo sapiens) (UniProt P31751); details: at 0.1 µM
# [4] = biological target: RAC-beta serine/threonine-protein kinase (Homo sapiens) (UniProt P31751); details: at 1 µM
# [5] = biological target: RAC-gamma serine/threonine-protein kinase (Homo sapiens) (UniProt Q9Y243); details: at 0.1 µM
# [6] = biological target: RAC-gamma serine/threonine-protein kinase (Homo sapiens) (UniProt Q9Y243); details: at 1 µM
# [7] = biological target: G protein-coupled receptor kinase 6 (Homo sapiens) (UniProt P43250); details: at 0.1 µM
# [8] = biological target: G protein-coupled receptor kinase 6 (Homo sapiens) (UniProt P43250); details: at 1 µM
# [9] = biological target: T1, Rhodopsin kinase GRK7 (Homo sapiens) (UniProt Q8WTQ7); details: at 0.1 µM
# T1 sequence (whole entry): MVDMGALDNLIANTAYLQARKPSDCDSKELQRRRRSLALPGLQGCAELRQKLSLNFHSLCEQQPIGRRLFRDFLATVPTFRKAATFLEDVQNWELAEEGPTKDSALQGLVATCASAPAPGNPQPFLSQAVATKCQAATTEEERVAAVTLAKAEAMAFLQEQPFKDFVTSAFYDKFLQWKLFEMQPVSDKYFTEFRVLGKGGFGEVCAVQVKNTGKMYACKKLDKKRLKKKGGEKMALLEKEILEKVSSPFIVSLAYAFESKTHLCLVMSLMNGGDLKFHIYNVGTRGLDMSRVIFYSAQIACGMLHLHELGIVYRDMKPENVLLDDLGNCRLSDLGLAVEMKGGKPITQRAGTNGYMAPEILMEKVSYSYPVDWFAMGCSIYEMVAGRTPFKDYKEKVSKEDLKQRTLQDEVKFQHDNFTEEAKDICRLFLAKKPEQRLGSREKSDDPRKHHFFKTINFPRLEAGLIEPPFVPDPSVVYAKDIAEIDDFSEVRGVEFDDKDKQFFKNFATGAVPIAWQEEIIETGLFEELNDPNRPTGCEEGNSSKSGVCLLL
# [10] = biological target: T1, Rhodopsin kinase GRK7 (Homo sapiens); details: at 1 µM
# [11] = biological target: Serine/threonine-protein kinase MRCK alpha (Homo sapiens) (UniProt Q5VT25); details: at 0.1 µM
# [12] = biological target: Serine/threonine-protein kinase MRCK alpha (Homo sapiens) (UniProt Q5VT25); details: at 1 µM
# [13] = biological target: Serine/threonine-protein kinase MRCK beta (Homo sapiens) (UniProt Q9Y5S2); details: at 0.1 µM
# [14] = biological target: Serine/threonine-protein kinase MRCK beta (Homo sapiens) (UniProt Q9Y5S2); details: at 1 µM
# [15] = biological target: Ribosomal protein S6 kinase alpha-5 (Homo sapiens) (UniProt O75582); details: at 0.1 µM
# [16] = biological target: Ribosomal protein S6 kinase alpha-5 (Homo sapiens) (UniProt O75582); details: at 1 µM
# [17] = biological target: Ribosomal protein S6 kinase alpha-4 (Homo sapiens) (UniProt O75676); details: at 0.1 µM
# [18] = biological target: Ribosomal protein S6 kinase alpha-4 (Homo sapiens) (UniProt O75676); details: at 1 µM
# [19] = biological target: Ribosomal protein S6 kinase beta-1 (Homo sapiens) (UniProt P23443); details: at 0.1 µM
# [20] = biological target: Ribosomal protein S6 kinase beta-1 (Homo sapiens) (UniProt P23443); details: at 1 µM
# Serine/threonine-protein kinase MRCK alpha (Homo sapiens), sequence (Q5VT25 whole entry): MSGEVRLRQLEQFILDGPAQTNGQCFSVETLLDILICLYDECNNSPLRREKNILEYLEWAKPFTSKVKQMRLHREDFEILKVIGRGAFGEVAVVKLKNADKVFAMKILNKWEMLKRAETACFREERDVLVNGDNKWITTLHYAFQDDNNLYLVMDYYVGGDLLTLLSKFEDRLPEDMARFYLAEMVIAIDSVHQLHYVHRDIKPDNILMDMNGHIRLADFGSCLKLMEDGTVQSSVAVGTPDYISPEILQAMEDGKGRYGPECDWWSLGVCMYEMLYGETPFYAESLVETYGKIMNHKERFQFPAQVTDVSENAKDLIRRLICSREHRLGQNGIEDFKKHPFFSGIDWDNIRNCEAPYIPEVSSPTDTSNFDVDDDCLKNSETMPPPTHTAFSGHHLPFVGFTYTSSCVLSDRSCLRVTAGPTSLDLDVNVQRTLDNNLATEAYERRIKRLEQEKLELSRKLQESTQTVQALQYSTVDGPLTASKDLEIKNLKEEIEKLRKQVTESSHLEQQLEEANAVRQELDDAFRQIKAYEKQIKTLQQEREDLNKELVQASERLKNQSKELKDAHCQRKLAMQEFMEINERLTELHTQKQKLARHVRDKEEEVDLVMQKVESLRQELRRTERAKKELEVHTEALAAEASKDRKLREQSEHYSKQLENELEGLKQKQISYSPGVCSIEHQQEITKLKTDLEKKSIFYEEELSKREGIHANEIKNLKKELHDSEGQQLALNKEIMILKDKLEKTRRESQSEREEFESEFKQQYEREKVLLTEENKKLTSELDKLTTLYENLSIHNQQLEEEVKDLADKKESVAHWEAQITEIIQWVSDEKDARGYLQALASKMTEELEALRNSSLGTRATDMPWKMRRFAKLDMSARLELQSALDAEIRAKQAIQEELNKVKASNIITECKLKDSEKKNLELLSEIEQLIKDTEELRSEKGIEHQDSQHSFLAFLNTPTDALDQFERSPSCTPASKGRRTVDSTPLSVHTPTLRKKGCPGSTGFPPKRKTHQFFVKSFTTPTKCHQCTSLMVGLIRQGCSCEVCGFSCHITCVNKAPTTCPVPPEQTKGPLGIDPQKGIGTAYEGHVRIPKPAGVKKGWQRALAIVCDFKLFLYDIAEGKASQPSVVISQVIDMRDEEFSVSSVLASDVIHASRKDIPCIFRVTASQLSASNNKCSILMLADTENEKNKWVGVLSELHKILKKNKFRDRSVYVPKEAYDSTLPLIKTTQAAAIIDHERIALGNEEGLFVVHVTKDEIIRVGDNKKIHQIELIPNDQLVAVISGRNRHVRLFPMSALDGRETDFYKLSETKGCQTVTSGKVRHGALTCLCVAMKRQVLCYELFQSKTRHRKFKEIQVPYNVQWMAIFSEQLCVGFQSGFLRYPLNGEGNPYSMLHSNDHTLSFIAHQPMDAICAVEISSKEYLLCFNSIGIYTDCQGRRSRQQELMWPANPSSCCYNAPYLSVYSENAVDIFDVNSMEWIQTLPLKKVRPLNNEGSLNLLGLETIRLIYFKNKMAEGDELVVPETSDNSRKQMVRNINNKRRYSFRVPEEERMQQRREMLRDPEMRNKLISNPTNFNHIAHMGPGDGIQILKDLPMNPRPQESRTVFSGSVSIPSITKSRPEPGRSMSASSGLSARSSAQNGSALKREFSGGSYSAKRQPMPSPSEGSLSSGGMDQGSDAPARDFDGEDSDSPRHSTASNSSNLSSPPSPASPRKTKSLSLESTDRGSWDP
# Ribosomal protein S6 kinase alpha-4 (Homo sapiens), sequence (O75676 whole entry, looked up): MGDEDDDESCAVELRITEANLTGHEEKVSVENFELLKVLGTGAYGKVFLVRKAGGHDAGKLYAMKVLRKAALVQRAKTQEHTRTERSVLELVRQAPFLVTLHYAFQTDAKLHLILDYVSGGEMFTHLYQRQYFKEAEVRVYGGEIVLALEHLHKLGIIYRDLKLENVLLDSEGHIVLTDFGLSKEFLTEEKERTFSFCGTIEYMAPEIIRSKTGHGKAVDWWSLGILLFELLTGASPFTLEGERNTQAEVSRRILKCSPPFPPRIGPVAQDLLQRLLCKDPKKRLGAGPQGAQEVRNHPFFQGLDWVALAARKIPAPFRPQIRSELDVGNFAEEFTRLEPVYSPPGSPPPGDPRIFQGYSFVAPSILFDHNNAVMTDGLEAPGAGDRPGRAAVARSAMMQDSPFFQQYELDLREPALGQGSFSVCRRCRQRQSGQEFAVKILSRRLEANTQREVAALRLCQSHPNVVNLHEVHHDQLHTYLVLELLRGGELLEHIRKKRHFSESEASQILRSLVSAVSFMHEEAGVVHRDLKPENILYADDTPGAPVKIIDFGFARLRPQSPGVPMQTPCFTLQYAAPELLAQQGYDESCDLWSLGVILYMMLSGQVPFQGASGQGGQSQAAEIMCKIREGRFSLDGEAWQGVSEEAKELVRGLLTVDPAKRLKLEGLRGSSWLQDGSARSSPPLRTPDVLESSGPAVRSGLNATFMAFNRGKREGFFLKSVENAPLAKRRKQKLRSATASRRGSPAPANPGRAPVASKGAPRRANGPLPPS
# RAC-alpha serine/threonine-protein kinase (Homo sapiens), sequence (P31749 whole entry): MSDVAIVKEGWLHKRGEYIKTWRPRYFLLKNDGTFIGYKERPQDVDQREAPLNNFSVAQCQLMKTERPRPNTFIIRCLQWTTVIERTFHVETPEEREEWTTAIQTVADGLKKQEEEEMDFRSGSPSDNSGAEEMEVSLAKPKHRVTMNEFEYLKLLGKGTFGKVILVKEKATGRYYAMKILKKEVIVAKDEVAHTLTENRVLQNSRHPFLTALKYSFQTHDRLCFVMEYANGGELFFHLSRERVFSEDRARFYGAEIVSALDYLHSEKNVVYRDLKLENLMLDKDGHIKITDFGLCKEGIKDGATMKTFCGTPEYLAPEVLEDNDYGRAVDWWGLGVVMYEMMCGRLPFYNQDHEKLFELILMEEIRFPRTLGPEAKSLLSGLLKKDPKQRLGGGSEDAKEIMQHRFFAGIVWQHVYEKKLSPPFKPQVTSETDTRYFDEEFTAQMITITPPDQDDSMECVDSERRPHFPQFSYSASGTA
# Ribosomal protein S6 kinase beta-1 (Homo sapiens), sequence (P23443 whole entry, looked up): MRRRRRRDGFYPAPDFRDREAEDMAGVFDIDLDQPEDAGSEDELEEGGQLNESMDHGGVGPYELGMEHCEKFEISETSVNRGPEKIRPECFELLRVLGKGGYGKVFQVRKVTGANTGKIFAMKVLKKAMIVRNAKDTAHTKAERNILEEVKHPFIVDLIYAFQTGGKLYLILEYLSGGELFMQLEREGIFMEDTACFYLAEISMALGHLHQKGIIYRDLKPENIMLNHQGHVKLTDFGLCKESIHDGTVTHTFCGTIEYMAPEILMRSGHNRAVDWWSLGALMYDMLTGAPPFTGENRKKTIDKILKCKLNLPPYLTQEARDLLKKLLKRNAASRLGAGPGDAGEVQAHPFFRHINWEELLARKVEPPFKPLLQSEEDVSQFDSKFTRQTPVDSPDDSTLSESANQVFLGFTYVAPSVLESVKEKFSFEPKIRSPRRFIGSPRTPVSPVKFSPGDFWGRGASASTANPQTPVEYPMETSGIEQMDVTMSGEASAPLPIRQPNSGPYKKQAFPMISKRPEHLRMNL
# RAC-beta serine/threonine-protein kinase (Homo sapiens), sequence (P31751 whole entry): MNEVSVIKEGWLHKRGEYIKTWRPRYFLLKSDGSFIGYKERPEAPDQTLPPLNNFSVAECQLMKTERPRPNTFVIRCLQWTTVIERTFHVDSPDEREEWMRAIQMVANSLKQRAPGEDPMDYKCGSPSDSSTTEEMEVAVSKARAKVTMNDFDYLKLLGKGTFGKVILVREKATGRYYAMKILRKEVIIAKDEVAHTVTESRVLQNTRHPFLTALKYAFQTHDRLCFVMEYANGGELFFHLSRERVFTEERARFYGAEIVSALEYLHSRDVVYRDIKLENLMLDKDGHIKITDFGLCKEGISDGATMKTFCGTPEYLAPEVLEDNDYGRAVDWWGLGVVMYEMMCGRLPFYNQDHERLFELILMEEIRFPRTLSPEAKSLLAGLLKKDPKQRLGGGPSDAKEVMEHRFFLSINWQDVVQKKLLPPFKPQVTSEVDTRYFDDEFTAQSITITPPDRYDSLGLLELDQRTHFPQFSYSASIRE
# Ribosomal protein S6 kinase alpha-5 (Homo sapiens), sequence (O75582 whole entry, looked up): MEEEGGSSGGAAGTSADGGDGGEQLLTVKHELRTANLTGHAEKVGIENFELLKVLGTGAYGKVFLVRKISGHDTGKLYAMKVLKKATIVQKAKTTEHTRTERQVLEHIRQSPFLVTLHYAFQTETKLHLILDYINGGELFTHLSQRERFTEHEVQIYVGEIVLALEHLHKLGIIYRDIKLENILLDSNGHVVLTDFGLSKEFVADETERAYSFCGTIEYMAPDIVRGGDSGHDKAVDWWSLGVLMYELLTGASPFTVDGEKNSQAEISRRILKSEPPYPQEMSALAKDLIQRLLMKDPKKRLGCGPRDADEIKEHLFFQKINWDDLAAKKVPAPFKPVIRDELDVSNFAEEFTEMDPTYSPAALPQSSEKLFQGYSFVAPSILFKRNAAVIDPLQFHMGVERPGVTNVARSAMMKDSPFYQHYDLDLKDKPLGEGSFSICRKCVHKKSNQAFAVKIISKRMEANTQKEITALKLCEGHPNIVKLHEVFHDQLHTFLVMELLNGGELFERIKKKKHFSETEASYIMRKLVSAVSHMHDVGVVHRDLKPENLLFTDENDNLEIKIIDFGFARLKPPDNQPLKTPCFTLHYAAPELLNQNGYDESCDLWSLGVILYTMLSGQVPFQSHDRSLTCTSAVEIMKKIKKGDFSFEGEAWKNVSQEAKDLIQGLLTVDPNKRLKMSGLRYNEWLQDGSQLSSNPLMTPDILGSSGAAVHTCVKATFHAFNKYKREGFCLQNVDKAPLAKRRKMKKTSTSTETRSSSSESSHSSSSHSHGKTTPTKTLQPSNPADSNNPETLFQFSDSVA
SMILES,inhibition [1],inhibition [2],inhibition [3],inhibition [4],inhibition [5],inhibition [6],inhibition [7],inhibition [8],inhibition [9],inhibition [10],inhibition [11],inhibition [12],inhibition [13],inhibition [14],inhibition [15],inhibition [16],inhibition [17],inhibition [18],inhibition [19],inhibition [20]
COc1cc(Nc2nccc(-c3cnn4ncccc34)n2)cc(OC)c1,0.23%,0.24%,0.16%,0.1%,0.27%,1.18%,0.91%,-0.01%,6.32%,9.43%,0.39%,3.14%,1.06%,3.3%,1.61%,7.26%,2.85%,15.7%,1.87%,6.59%
CCOc1nccc2c1nc(-c1nonc1N)n2CC,0.82%,1.86%,1.97%,1.44%,0.46%,1.25%,4.85%,18.1%,3.99%,8.26%,2.25%,5.56%,1.28%,2.92%,13.2%,45.4%,6.75%,27.6%,13.4%,56.5%
Cc1cc(Cl)cc2c1NC(=O)C2=NNc1ccc(S(N)(=O)=O)cc1,0.38%,0.03%,0.6%,1.11%,0.3%,0.71%,7.71%,11%,5.48%,13.2%,0.98%,2.69%,0.17%,-0.38%,3.06%,2.08%,2.85%,3.47%,0.25%,2.34%
Nc1nccc(C#Cc2cncnc2Nc2ccc(OCc3cccc(F)c3)c(Cl)c2)n1,1.34%,0.92%,1.52%,1.54%,2.87%,1.85%,1.35%,-4.58%,4.51%,1.2%,0.06%,-0.95%,-0.16%,2.38%,4.15%,4.83%,1.39%,4.41%,1.09%,1.35%
CC(C)c1ccc(Nc2nccc(-c3cnn4ncccc34)n2)cc1,0.38%,0.64%,1.28%,1.13%,1.09%,1.51%,4.74%,3.14%,2.17%,3.19%,-1.68%,-0.92%,-1.18%,-0.74%,0.84%,1.36%,1.31%,2.98%,0.78%,1.58%
COc1ccc2ncnc(Nc3ccc(OCc4ccccc4)cc3)c2c1,0.35%,-0.14%,0.26%,0.34%,0.84%,1.52%,1.69%,5.27%,2.31%,6.57%,0.54%,2.68%,0.54%,0.8%,1.25%,0.63%,-3.48%,1.47%,1.08%,0.96%
NS(=O)(=O)c1ccc(Nc2cc(-c3cccc(O)c3)n[nH]2)cc1,0.91%,0.58%,1.64%,3.28%,2.49%,1.75%,1.19%,3.55%,3.02%,5.39%,0.59%,0.11%,0.64%,1.33%,5.25%,5.94%,2.94%,9.16%,0.39%,2.83%
CCCN1CCCC(c2ccc(Nc3nc(Nc4cc(F)ccc4C(N)=O)c4cc[nH]c4n3)c(OC)c2)C1 (stereo not given),0.39%,0.27%,1.85%,1.92%,0.52%,2.18%,5.66%,25.3%,3.88%,16.6%,1.76%,17.9%,1.55%,13%,4.88%,5.31%,1.64%,7.01%,1.93%,4.24%
CCS(=O)(=O)c1ccc(OC)c(Nc2ncc(-c3cccc(OC)c3)o2)c1,0.36%,0.85%,1.41%,0.82%,1.04%,-0.57%,-1.06%,-5%,-0.18%,-8.47%,-0.07%,-0.94%,-0.48%,0.59%,3.23%,7.32%,-0.21%,3.76%,0.98%,1.18%
N#Cc1cccc(Nc2nccc(-c3cnn4ncccc34)n2)c1,0.4%,1.36%,1.11%,1.66%,3.16%,5.1%,2.91%,8.01%,6.46%,21.6%,0%,2.93%,-1.54%,1.01%,3.66%,8.54%,2.1%,8.46%,0.58%,3.59%
NS(=O)(=O)c1ccc(NC=C2C(=O)Nc3ccc4ncsc4c32)cc1,1.23%,-0.15%,2.3%,2.59%,0.79%,2.77%,6.28%,35.5%,6.78%,22.4%,3.96%,20.5%,5.03%,15.4%,11%,23.1%,28.8%,63.9%,5.33%,25.6%
COC(=O)Nc1nc2cc(Oc3ccc(NC(=O)Nc4cccc(Br)c4)cc3)ccc2[nH]1,0.46%,0.17%,1.35%,1.01%,1.37%,-2.06%,4.28%,6.2%,3.16%,25.9%,0.43%,0.85%,1.24%,-0.22%,2.67%,1.7%,2.29%,2.39%,2%,3.21%
C[C@@H](Oc1cc(-n2cnc3ccc(OCC4CCN(C)CC4)cc32)sc1C(N)=O)c1ccccc1C(F)(F)F,-0.94%,-1.34%,-1.9%,-0.71%,-1.91%,1.79%,-1.55%,-1.03%,2.15%,-2.25%,0.6%,5.18%,0.07%,0.75%,-2.08%,-0.6%,0%,2.52%,0.24%,5.55%

# From ChEMBL document CHEMBL1961873, “Compounds: GSK PKIS; Assays: Nanosyn kinase panel” (2012)
